# According to PubChem BioAssay AID743279 (National Center for Advancing Translational Sciences (NCATS), 2014):
# The campaign covered roughly 360,000 compounds. About 17,000 (4.7%) were called active. Not shown: some 5% with an inconclusive outcome. Many of the other results were omitted from the sample, so actives are more common in it than they were. Values without a mark were called inactive. Cut-off read from the data, not from the text of the source: active = activity change below about -50%; inconclusive = mostly about -30% to -49%; inactive = weaker than that.
# Experiment: qHTS for Inhibitors of Inflammasome Signaling: IL-1-beta AlphaLISA Primary Screen
# Details: THP-1 LPS/ATP IL-1B secretion, 16 h; at 57.5 µM, stronger effect = lower value
# In short: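 Secreted IL-1B measured by AlphaLISA bead assay after 16 h compound exposure of THP-1 cells; compounds (final up to 57.5 uM) added 1 h before LPS (250 ng/mL) and ATP (1.25 mM) stimulation; lower signal means less secretion.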
# % is set by controls: 0 for no effect and ±100 for the full control effect.
row,Compound,activity change
1,CC1=C(C(=O)N2CCOCC2)CC(CC(=O)NCC2CCCCC2)C(=O)N1Cc1ccc(F)cc1 (stereo unspecified),3.54%
2,O=[N+]([O-])c1ccc2c(c1)C(O)n1nc(-c3ccccc3)nc1S2 (stereo unspecified),-8.59%
3,C/C(COc1ccccc1)=N\NC(=O)c1nnn(-c2nonc2N)c1-c1ccc(C)cc1,-10.3%
4,Cc1nc2ccccc2nc1N/N=C/c1ccc(O)cc1O,144%
5,CCCCCc1ccc(-c2ccc(C(=O)O)cc2)nc1,46.9%
6,O=C(CSc1nc(C2CC2)nc2ccccc12)Nc1cccc(O)c1,2.55%
7,COc1ccc(C(=O)OCC(=O)NCCCc2ccccc2)cc1OC,19%
8,Cc1ccc(COc2ccc(C(=O)NN)cc2)cc1,-17.7%
9,O=C(Nc1cccc(S(=O)(=O)NC2=NCCC2)c1)C1CCCCC1,23.8%
10,CCN(CC)S(=O)(=O)c1ccc(N2CCCC2)c(NC(=O)c2ccc([N+](=O)[O-])o2)c1,-86.5% (active)
11,CCC(NC(=O)C1CCCC1)c1ccc(C)cc1 (stereo unspecified),31.4%
12,O=C(/C=C/c1ccc(Cl)cc1Cl)NCc1ccco1,-10.5%
13,O=C(c1cc2ccccc2o1)N1CCN(c2cccc(C(F)(F)F)c2)CC1,inactive
14,O=S(=O)(NCCc1csc(-c2ccccc2)n1)c1cccnc1,41.8%
15,Cc1cccc(NC(=S)Nc2ccc(Cl)c(Cl)c2)c1,-89.5% (active)
16,O=C(NCC(O)c1nc2ccccc2[nH]1)c1ccc(Br)cc1 (stereo unspecified),1.41%
17,Cc1ccc(NC(=O)c2cnc(SCC(=O)NCC3CCCO3)n(C)c2=O)cc1 (stereo unspecified),-103% (active)
18,Cc1cc(/C=C2/SC(=O)N(CC(=O)N3CCCC3)C2=O)ccc1N1CCOCC1,-23.5%
19,Cn1cc(C2OC(=O)c3ccccc32)c2ccccc21 (stereo unspecified),-66% (active)
20,CC1CCC2(CC1)NC(=O)N(CC(=O)NCc1ccco1)C2=O (stereo unspecified),5.54%
21,CC(=O)c1nc2ccccc2n1Cc1ccccc1,24.8%
22,O=C(c1ncn2c1c(=O)[nH]c1ccccc12)N1CCc2ccccc2C1,1.53%
23,O=C1N=C(N2CCOCC2)S/C1=C\C=C/c1ccccc1,-18%

row,Compound,activity change
1,NC(c1csc(NC(=O)Nc2ccccc2Oc2ccccc2)n1)c1ccccc1Cl (stereo unspecified),-71.7% (active)
2,Cc1ccccc1C(OCCN(C)C)C1CCCCC1 (stereo unspecified),-55.7% (active)
3,CCc1cc(C(N)=O)c(NC(=O)c2ccc(OC)cc2)s1,-102% (active)
4,N#Cc1c(N)nc2c(c1N)CC(C(F)(F)F)O2 (stereo unspecified),16.5%
5,COc1ccc(CNC(=O)Cc2ccc(-c3ccccc3)cc2)cc1OC,0.934%
6,COc1ccccc1NC(=O)Nc1nnc(Cc2ccc(F)cc2)s1,28.6%
7,O=C1OC(Cc2ccccc2)C(c2ccccc2)C1=O (stereo unspecified),-4.65%
8,CCOC(=O)C1Cn2c(nc3c(c2=O)C(C)(CC)Cc2ccccc2-3)S1 (stereo unspecified),-60.4% (active)
9,CCOC(=O)C1(CCOc2ccccc2)CCN(C(=O)c2cncs2)CC1,-28.5%
10,CCCNC(=O)C1(C)CCN(Cc2ccc(Cl)c(Cl)c2)C1 (stereo unspecified),17.3%
11,COC(=O)c1ccc2nc(-c3cccc(Br)c3)c(Cc3ccccc3C(F)(F)F)n2c1,0%
12,O=C(c1cccs1)n1nc(NCc2ccccc2)nc1NCc1ccccc1,-57.7% (active)
13,O=C(c1ccncc1)N1CCN(c2ccc3ccccc3n2)CC1,5.08%
14,CN(c1ccccc1)S(=O)(=O)c1cccc(NC(=O)Cc2ccc(Cl)cc2)c1,-55.5% (active)
15,CCOC(=O)c1c(NC(=O)c2ccc(S(=O)(=O)N(C)CC3CCCO3)cc2)sc2c1CC(C)(C)NC2(C)C (stereo unspecified),-16.8%
16,COc1cc(/C=C/C(=O)OCC(=O)Nc2cccc(Oc3ccccc3)c2)ccc1O,15.2%
17,COc1ccc(CCOC2OC(CO)C(OC(=O)/C=C/c3ccc(O)c(OC)c3)C(O[C@H]3O[C@@H](C)[C@H](O)[C@@H](O)[C@H]3O)C2O)cc1O (stereo partly specified),12.4%
18,CCOC(=O)c1cc(-c2sc(NC(=O)c3ccccc3)nc2C)n(-c2ccc(Br)cc2)n1,-4.38%
19,CN(C)CCOC(=O)C(c1ccccc1)C1(O)CCCC1 (stereo unspecified),-8.97%
20,CCCCN(CCCC)C(=O)CCS(=O)(=O)c1ccc2c(c1)n(C)c(=O)c(=O)n2C,7.06%
21,COc1ccc(-c2ccc(C(=O)NC(C)C)c3occc23)c(C)c1,-6.78%
22,CCOc1ccc(/C=N/OCC(=O)NCc2cccs2)cc1,-0.513%
23,Cc1nc(N)sc1-c1ccccc1,-26.3%
